Laboratory results reported in PMC7862700, “An all-to-all approach to the identification of sequence-specific readers for epigenetic DNA modifications on cytosine”.

Key:
Test in all cases: DAPPL (digital affinity profiling via proximity ligation, sequencing); 10 mM Tris-HCl pH 7.5, 50 mM NaCl, 1 mM DTT, 4% glycerol, room temperature, 30 min; GST-TFs on glutathione beads, 16-mer random dsDNA library, 0.1% formaldehyde crosslink after washing; high values mean tight binding
Conditions in all cases: protein: recombinant; tags: N-terminal GST; dsDNA, one strand shown
[1] = target: T1, FLI1 (Homo sapiens, UniProt Q01543 1-452)
T1 sequence: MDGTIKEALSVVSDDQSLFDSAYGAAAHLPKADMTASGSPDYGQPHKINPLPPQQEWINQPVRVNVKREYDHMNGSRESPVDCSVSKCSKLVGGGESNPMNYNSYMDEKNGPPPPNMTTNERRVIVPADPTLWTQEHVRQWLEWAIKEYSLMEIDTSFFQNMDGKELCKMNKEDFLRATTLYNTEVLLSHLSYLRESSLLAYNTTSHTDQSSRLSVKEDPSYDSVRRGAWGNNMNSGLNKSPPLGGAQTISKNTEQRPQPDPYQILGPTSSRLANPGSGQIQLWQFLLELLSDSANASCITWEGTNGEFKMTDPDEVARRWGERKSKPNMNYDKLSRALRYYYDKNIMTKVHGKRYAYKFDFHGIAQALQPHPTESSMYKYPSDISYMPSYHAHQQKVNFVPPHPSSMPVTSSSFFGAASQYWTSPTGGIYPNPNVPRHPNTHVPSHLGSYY
How it was run: (§1)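 Sequencing on an Illumina NextSeq500 followed washing, crosslinking with 0.1% formaldehyde, proximity ligation (BsaI/T4 ligase, 1 h, 37 °C) and PCR amplification of pools that had been incubated for 30 min at room temperature with 200 nmole of a random double-stranded 16-mer DNA library in Tris/NaCl/DTT/glycerol buffer. Each pool held DNA-barcoded human transcription factors, expressed in yeast as GST fusions and captured on glutathione beads, plus a tag-only sample. Binding signal is a hexamer's read frequency for a factor divided by its frequency in the tag-only sample.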

[2] = target: T2, ELK1 (Homo sapiens, UniProt P19419 1-428)
T2 sequence: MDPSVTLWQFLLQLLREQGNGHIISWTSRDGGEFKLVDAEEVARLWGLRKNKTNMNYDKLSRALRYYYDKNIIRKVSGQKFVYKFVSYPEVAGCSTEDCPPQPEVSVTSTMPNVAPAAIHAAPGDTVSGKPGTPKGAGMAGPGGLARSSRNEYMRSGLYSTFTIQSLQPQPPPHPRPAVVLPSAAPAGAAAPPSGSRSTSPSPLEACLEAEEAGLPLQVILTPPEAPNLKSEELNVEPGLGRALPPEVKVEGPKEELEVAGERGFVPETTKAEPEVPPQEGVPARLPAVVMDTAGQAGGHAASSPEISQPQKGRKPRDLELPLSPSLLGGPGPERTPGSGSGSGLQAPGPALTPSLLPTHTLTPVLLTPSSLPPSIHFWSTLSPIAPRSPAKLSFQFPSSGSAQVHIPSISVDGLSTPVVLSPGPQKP
How it was run: as §1

[3] = target: T3, GABPA (Homo sapiens, UniProt Q06546 1-454)
T3 sequence: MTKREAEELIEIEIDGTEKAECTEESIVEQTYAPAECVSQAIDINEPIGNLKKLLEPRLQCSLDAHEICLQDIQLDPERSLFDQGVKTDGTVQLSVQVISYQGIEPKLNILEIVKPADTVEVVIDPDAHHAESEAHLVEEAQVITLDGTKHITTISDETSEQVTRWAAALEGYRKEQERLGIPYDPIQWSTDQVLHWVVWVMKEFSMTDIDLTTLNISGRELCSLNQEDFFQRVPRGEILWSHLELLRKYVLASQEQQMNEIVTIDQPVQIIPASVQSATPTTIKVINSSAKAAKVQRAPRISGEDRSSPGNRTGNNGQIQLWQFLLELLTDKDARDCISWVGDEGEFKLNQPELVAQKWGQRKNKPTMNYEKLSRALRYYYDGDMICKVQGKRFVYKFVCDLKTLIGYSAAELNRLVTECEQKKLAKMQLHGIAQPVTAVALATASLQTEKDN
How it was run: as §1

[4] = target: T4, ERG (Homo sapiens, UniProt P11308 1-479)
T4 sequence: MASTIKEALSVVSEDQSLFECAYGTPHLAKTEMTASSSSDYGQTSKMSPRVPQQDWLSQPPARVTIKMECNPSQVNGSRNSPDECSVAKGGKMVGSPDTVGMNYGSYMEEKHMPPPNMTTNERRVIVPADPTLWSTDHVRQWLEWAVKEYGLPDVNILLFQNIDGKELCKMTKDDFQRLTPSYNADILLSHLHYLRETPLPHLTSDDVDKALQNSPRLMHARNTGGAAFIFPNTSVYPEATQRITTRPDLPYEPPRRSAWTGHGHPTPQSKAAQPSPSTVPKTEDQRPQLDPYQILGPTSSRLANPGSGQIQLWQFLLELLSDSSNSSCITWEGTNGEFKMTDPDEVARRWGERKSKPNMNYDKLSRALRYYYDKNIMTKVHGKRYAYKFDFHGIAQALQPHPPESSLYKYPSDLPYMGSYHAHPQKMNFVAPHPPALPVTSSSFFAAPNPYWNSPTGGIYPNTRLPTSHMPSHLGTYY
How it was run: as §1

[5] = target: ELF1 (Homo sapiens, UniProt P32519 1-619)
Sequence of ELF1 (P32519 whole entry): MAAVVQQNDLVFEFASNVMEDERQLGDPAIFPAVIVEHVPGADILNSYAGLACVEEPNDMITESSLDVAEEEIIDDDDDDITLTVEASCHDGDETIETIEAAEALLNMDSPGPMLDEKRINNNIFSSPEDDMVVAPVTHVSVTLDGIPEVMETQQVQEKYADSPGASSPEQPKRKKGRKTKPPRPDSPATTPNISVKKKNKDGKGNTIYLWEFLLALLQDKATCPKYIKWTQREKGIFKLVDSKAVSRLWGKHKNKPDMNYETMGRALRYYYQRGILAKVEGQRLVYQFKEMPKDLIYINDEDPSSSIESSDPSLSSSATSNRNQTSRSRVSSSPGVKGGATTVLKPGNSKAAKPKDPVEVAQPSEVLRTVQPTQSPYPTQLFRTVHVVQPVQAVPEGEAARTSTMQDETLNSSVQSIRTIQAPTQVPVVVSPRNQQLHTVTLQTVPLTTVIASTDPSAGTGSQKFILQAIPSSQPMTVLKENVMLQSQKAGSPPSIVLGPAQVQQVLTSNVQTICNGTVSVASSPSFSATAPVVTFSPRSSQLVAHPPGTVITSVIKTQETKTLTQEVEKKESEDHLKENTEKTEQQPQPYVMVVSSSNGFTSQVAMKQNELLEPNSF
How it was run: as §1

[6] = target: T5, EHF (Homo sapiens, UniProt Q9NZC4 1-300)
T5 sequence: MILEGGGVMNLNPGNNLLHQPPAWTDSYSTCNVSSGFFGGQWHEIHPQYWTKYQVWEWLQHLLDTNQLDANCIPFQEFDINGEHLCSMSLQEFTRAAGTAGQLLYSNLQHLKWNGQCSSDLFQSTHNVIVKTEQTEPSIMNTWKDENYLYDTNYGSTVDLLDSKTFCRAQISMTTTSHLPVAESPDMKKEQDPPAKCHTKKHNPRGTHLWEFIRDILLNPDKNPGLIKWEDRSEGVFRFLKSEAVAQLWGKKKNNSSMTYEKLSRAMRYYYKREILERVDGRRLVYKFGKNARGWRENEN
How it was run: as §1

[7] = target: SPI1 (Homo sapiens, UniProt P17947 1-270)
How it was run: as §1

[8] = target: SPIB (Homo sapiens, UniProt Q01892 1-262)
Sequence of SPIB (Q01892 whole entry): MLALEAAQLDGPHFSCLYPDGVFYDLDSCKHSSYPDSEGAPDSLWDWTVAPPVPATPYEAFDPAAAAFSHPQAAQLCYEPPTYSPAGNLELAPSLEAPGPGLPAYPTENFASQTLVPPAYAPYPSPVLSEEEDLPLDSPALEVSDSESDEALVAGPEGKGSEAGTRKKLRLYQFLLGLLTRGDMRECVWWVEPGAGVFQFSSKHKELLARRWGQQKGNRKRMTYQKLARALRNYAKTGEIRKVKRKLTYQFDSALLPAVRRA
How it was run: as §1

[9] = target: T6, ELK3 (Homo sapiens, UniProt P41970 1-407)
T6 sequence: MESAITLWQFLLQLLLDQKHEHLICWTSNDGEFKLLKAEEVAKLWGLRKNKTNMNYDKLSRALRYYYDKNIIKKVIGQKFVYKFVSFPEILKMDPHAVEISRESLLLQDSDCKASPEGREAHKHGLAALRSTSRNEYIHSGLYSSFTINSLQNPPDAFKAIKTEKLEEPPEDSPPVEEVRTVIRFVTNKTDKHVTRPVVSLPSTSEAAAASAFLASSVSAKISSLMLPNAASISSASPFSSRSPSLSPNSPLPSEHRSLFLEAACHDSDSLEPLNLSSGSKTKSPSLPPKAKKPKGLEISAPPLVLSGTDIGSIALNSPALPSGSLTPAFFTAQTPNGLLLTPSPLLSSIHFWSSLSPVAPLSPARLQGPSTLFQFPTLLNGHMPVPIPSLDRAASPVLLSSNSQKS
How it was run: as §1

[10] = target: T7, FEV (Homo sapiens, UniProt Q99581 1-238)
T7 sequence: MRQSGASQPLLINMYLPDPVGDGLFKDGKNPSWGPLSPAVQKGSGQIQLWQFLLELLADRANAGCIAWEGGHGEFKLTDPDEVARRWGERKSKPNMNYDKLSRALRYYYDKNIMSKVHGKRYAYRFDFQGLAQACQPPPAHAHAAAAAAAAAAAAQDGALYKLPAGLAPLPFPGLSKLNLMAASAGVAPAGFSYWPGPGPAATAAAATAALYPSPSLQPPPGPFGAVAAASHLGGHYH
How it was run: as §1

[11] = target: ETV5 (Homo sapiens, UniProt P41161 1-510)
Sequence of ETV5 (P41161 whole entry): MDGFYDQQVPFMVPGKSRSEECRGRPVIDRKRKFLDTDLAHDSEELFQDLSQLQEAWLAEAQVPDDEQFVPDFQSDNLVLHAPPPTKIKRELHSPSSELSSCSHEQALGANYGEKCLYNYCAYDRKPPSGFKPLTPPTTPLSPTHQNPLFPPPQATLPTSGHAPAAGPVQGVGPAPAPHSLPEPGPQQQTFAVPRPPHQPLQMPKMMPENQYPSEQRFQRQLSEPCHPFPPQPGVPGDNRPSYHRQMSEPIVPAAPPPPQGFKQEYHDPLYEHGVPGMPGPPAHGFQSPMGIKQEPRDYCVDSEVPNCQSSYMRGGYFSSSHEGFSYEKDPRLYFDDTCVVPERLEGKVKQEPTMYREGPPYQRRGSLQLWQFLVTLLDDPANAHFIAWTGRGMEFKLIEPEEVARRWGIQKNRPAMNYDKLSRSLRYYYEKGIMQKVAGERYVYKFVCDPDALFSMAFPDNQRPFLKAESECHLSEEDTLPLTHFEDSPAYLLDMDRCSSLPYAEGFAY
How it was run: as §1

[12] = target: ELF4 (Homo sapiens, UniProt Q99607 1-663)
Sequence of ELF4 (Q99607 whole entry): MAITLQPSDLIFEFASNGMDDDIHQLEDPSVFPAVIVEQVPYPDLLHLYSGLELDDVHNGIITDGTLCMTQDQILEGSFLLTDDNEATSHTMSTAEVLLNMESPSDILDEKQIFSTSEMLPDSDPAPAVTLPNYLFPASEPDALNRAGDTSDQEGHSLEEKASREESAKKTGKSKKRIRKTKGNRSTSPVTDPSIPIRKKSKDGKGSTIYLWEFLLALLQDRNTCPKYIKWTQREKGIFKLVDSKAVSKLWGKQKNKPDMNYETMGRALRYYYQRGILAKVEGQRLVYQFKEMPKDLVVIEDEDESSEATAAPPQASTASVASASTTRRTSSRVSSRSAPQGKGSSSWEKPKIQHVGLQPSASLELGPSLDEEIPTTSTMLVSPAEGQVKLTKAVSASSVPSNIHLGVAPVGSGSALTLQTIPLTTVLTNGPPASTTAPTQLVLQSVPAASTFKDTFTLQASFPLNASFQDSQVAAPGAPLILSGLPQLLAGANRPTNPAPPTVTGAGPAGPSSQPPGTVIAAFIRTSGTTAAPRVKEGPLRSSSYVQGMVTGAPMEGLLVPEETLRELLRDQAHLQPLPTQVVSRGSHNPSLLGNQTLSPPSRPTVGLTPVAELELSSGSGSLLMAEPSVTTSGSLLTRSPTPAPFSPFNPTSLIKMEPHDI
How it was run: as §1

[13] = target: ETV1 (Homo sapiens, UniProt P50549 1-477)
Sequence of ETV1 (P50549 whole entry): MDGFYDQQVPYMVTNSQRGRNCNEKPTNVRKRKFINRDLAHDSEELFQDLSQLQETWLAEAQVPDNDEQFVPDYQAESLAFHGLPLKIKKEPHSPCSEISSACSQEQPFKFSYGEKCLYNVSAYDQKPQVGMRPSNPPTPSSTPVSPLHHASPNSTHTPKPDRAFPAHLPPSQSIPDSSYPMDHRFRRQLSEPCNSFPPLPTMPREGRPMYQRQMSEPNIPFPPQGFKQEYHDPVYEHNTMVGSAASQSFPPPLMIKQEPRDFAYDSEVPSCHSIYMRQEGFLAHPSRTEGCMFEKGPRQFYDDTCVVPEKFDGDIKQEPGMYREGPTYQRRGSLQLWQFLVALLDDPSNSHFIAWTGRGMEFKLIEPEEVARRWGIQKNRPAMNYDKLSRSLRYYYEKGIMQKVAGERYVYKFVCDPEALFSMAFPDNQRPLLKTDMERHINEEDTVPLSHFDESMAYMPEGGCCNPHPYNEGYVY
How it was run: as §1

[14] = target: T8, ERF (Homo sapiens, UniProt P50548 1-548)
T8 sequence: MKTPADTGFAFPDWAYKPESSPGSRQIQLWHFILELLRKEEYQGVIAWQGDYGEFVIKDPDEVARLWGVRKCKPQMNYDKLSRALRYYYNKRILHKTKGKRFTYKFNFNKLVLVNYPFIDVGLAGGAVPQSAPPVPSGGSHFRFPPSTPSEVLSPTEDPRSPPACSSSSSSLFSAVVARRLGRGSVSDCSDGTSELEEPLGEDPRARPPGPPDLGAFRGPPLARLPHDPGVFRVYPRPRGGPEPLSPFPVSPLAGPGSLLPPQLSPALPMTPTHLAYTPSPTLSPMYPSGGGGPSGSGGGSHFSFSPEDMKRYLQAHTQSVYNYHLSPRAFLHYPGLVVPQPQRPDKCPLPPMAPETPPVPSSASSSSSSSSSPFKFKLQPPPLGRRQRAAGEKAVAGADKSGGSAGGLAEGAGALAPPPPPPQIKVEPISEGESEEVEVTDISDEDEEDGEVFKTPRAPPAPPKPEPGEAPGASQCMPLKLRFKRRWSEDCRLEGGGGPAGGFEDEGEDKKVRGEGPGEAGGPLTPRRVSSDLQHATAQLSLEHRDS
How it was run: as §1

[15] = target: T9, ETV3L (Homo sapiens, UniProt Q6ZN32 1-361)
T9 sequence: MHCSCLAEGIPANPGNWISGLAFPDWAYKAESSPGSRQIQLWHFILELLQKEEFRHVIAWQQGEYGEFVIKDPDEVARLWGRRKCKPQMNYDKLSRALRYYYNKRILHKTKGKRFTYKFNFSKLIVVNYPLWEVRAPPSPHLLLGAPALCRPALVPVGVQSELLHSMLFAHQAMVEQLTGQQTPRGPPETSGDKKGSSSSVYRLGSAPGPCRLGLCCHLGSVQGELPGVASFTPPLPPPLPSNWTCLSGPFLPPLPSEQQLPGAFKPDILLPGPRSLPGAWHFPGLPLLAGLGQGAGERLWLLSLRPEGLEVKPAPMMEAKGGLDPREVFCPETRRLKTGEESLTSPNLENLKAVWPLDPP
How it was run: as §1

[16] = target: T10, ETS2 (Homo sapiens, UniProt P15036 1-469)
T10 sequence: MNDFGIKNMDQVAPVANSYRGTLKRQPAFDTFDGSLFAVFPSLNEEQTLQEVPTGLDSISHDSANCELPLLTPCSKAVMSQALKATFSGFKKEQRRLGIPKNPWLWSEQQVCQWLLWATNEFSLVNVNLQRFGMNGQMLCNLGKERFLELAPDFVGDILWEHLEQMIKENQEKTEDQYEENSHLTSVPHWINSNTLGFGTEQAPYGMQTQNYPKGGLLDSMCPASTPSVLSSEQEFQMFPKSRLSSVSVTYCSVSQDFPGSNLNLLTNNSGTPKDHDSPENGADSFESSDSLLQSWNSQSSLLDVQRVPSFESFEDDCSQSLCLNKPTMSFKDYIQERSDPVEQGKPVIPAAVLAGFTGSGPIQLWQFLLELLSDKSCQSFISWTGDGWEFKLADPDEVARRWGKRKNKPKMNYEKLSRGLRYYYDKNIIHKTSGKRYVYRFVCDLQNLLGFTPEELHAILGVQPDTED
How it was run: as §1

[17] = target: T11, SPDEF (Homo sapiens, UniProt O95238 1-335)
T11 sequence: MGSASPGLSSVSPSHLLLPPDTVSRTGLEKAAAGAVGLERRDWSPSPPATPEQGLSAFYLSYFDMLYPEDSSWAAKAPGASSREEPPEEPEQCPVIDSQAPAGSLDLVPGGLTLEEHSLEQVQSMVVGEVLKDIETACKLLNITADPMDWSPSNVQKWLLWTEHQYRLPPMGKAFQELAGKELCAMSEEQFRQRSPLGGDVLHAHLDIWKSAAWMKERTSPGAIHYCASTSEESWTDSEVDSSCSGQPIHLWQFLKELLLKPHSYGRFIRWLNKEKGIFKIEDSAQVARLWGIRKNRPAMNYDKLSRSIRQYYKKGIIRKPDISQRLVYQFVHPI
How it was run: as §1

[18] = target: T12, ETV3 (Homo sapiens, UniProt P41162-2 1-143)
T12 sequence: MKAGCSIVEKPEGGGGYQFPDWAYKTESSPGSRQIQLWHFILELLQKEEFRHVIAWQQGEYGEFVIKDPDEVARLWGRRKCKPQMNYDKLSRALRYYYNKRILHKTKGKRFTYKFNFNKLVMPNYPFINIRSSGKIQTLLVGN
How it was run: as §1

[19] = target: ETV6 (Homo sapiens, UniProt P41212 1-452)
Sequence of ETV6 (P41212 whole entry): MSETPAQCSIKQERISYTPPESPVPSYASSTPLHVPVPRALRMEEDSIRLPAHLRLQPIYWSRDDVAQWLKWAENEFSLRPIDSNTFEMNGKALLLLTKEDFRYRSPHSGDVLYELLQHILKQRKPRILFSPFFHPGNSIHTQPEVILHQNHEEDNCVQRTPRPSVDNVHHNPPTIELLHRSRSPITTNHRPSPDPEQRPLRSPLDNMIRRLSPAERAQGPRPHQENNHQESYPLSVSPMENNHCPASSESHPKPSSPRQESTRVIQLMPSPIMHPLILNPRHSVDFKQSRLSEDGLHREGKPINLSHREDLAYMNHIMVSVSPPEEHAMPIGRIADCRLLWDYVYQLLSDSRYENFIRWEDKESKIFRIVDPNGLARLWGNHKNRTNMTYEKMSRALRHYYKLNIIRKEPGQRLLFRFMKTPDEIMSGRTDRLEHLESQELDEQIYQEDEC
How it was run: as §1

ACGACC
binding signal [1]: 1.18 fold enrichment (6-mer frequency, TF over GST control)
binding signal [2]: 1.21 fold enrichment (6-mer frequency, TF over GST control)
binding signal [3]: 1.11 fold enrichment (6-mer frequency, TF over GST control)
binding signal [4]: 1.1 fold enrichment (6-mer frequency, TF over GST control)
binding signal [5]: 1.21 fold enrichment (6-mer frequency, TF over GST control)
binding signal [6]: 1.1 fold enrichment (6-mer frequency, TF over GST control)
binding signal [7]: 1.03 fold enrichment (6-mer frequency, TF over GST control)
binding signal [8]: 1.07 fold enrichment (6-mer frequency, TF over GST control)
binding signal [9]: 1.31 fold enrichment (6-mer frequency, TF over GST control)
binding signal [10]: 1.22 fold enrichment (6-mer frequency, TF over GST control)
binding signal [11]: 1.17 fold enrichment (6-mer frequency, TF over GST control)
binding signal [12]: 1.26 fold enrichment (6-mer frequency, TF over GST control)
binding signal [13]: 1.2 fold enrichment (6-mer frequency, TF over GST control)
binding signal [14]: 1.11 fold enrichment (6-mer frequency, TF over GST control)
binding signal [15]: 1.18 fold enrichment (6-mer frequency, TF over GST control)
binding signal [16]: 1.15 fold enrichment (6-mer frequency, TF over GST control)
binding signal [17]: 1.2 fold enrichment (6-mer frequency, TF over GST control)
binding signal [18]: 1.24 fold enrichment (6-mer frequency, TF over GST control)
binding signal [19]: 1.19 fold enrichment (6-mer frequency, TF over GST control)
